Source: PubChem BioAssay (National Center for Advancing Translational Sciences (NCATS))
In the library only some 21% were active in any assay of this set; here they are far more common.
AMA1 RON2 block – inhibitors of Plasmodium falciparum AMA1-RON2 interaction; Potency, µM (series often up to 58.2 µM), inactives show top-dose activity change, negative = inhibition, hits mostly inhibitors; 360,000 compounds, 0.2% hits; AlphaScreen AMA1-biotinylated RON2 peptide binding;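 note: potency is the fitted concentration of half-maximal effect; 0% = vehicle wells and -100% = peptide control; nearly all actives have a fitted effect of over 45% in size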
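AMA1 (3D7) with his tag at 25 nM final met compounds first, then biotinylated RON2 peptide at 25 nM; detection used donor plus acceptor beads, 10 µg/mL apiece, read by AlphaScreen after 30 min at room temperature.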
Pf growth 48h – inhibits P. falciparum growth in the first generation, 48 h | P. falciparum luciferase growth in erythrocytes, 48 h | AID 504832 | 310,000 compounds, 5.9% hits | Potency, µM (series often up to 28.7 µM), inactives show top-dose activity change, negative = inhibition, hits mostly inhibitors; note: potency is the fitted concentration of half-maximal effect; % is set by controls: 0 for no effect and ±100 for the full control effect
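Luciferase-expressing P. falciparum in infected erythrocytes (2% hematocrit, 0.1% parasitemia final) in RPMI 1640/0.5% Albumax were exposed to compound for 48 hours at 37 C, 5% CO2; growth read as luminescence.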
HCV inh – HCV inhibition. AID 651820. 340,000 compounds, 3.4% hits. Potency, µM (titrated, usually from 41.8 µM), inactives show top-dose activity change, negative = inhibition, actives largely listed as inhibitors. Huh7.5.1 HCVcc-Cre infection, luciferase reporter, 44 h; note: potency is the fitted concentration of half-maximal effect; % is set by controls: 0 for no effect and ±100 for the full control effect
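Reporter virus HCVcc-Cre (~0.5 moi) infects cells exposed to compound; seeding density 1,000 cells/well with 4 h settling beforehand. Luminescence, 15 sec read, taken 44 h post-infection following a 15 min RT substrate incubation.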
Shiga inhibitor – blocks Shiga toxin action in Vero cells; Vero cells, Shiga toxin protein synthesis inhibition reporter; inhibition, % at 38.7 µM; 290,000 compounds, 9.2% hits; AID 2315; in the data active = inhibition mostly above about 28%, no sharp cut-off; inactive = mostly below about 43%; note: 0% is about no effect
CHX counter – counter-screen for Shiga toxin inhibitors: cycloheximide protein synthesis inhibition; cell reporter, cycloheximide protein synthesis inhibition counterscreen; max response, %; 300,000 compounds, 12% hits; in the data active = max response mostly above about 13%, no sharp cut-off; inactive = mostly below about 14%; note: read at 38.3 µM for the half of the compounds with a filed dose; 0% is about no effect
Pf growth 96h – P. falciparum growth inhibition at 96 hours | P. falciparum luciferase reporter growth, 96 h | Potency, µM (highest dose often 28.7 µM), for the others: top-dose activity change, negative = inhibition, usual class: inhibitors | 320,000 compounds, 6.9% hits | AID 504834; note: potency is the fitted concentration of half-maximal effect; % is set by controls: 0 for no effect and ±100 for the full control effect
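Delayed-death screen, second-generation endpoint: infected erythrocytes, 2% hematocrit, 0.05% parasitemia final; 96 hours at 37 C, 5% CO2; luciferase detection reagent; luminescence decrease equals reduced growth.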
* = called active by the depositor; u = inconclusive; x = no result shown; [ ] = dose if it differs, or a comment. Unless noted, calls come from the whole dose curve; as a rule, active = well fitted curve in the direction sought with a large enough effect; inconclusive = small, poorly fitted or top-dose-only effect, or another doubt; inactive = no such curve, though single readings can be large; an effect the other way counts as inactive or inconclusive.

SMILES | AMA1 RON2 block | Pf growth 48h | HCV inh | Shiga inhibitor | CHX counter | Pf growth 96h
O=C(NCc1ccc2c(c1)OCO2)C(C(=O)c1ccccc1)n1cc(Cl)ccc1=O (centres undefined) | 3% | -6% | 36% | -9 | -5 | 47%
Cc1[nH]c(C)c(S(=O)(=O)N2CCN(c3ccccc3)CC2)c1C(=O)N1CCCCC1 | 0% | -8% | 12% | 14 | -3 | u
O=C(NNc1ccc(C2CCCCC2)cc1)C(O)(c1ccccc1)c1cccs1 (centres undefined) | -4% | u | u | 37 | 16* | 74%
CCC(=O)Nc1ccc(NC(=S)NC(=O)/C=C/c2ccccc2)cc1 | -2% | 10% | -20% | -7 | 5 | -7%
CCC1CCc2c(sc(NC(=O)c3ccoc3C)c2C(N)=O)C1 (centres undefined) | 5% | -9% | 5µM* | 20 | 1 | 129%
CCCCNC(=O)N1c2ccccc2CC1C (centres undefined) | 12% | -19%[5.75 µM] | -7% | 2 | -2 | -20%
CC12COC3(C(=O)Nc4ccc(F)cc4)CC1CCC32C (centres undefined) | -2% | -22% | 2% | -17 | -1 | 0%
CCn1c(SCC(=O)N(C(C)C)C(C)C)nnc1-c1cc2ccccc2cc1O | -14% | 1.9µM* | u | -14 | 5 | 84%
Cc1ccc(C(=O)CCNc2cccc(Br)c2)o1 | -9% | 15% | -20% | 32 | 16 | -19%
CCn1cc(C(=O)O)c(=O)c2cc(F)c(N3CCN(C(=S)NC(=O)c4ccc(F)cc4)CC3)cc21 | 106% | u | -11% | 24 | 7 | u
Oc1ccc(/C=N/Nc2nccnc2Cl)c(O)c1 | -1% | x | u | 124* | 49* | u
CCOC(=O)c1c(C)[nH]c(C)c1C(=O)C(Cc1ccccc1)N(C)C (centres undefined) | 4% | x | 7% | -8 | -3 | -2%
COc1ccc(OC)c(CN2CCN(Cc3cc(OC)c(OC)c(OC)c3)CC2)c1 | u | 0% | 10% | x | -2 | 13µM*
CSc1nc(SCCN(C)C)c2c3c(sc2n1)COC(C)(C)C3 | -19% | u | u | -4 | -1 | u
CC1=C(C(=O)N2CCOCC2)CC(CC(=O)NCCc2ccccn2)C(=O)N1CCCN1CCCC1=O (centres undefined) | 5% | x | x | x | x | x
CCn1ncc(Br)c1C(=O)Nc1ccc2c(c1)OCCO2 | 2% | 134% | 0% | 99* | 70* | 16%
CC(C)c1ccc(NC(=O)c2n[nH]c(=O)c3ccccc23)cc1 | 21% | 108% | 13% | 44* | 45* | 8.3µM*
CCN(CC)CCn1c(=N)n(CC(O)COc2cccc(C)c2)c2ccccc21 (centres undefined) | -20% | u | 6.3µM* | 5 | -3 | 34%
CCc1ccc(CN2CCC(Oc3ccc(C(=O)N4CCCCC4)cc3)CC2)cc1 | -13% | -29% | -26% | -3 | 1 | u
CCN1C(=O)[C@H]2[C@@H](c3ccc(-c4ccc(OC)cc4)cc3)N[C@@](CC(C)C)(C(=O)OC)[C@H]2C1=O | 0% | 12µM* | 2% | x | x | 12µM*
COc1ccc(/C=N/N(C)C2=NCCN2)c(OC)c1OC | 2% | 0% | -1% | 20 | 11 | 9%
CCCCCCCCN1[C@@H](CC(=O)O)c2ccc(C(F)(F)F)cc2S1(=O)=O | -2% | x | 7% | x | x | x
CCC(=O)c1cn(CC(=O)NCc2ccco2)c2ccccc12 | 49% | 58% | 2% | 61* | 43* | 30%
COc1ccc(/C=C2/C(=O)N(c3nc4ccccc4s3)N=C2CSc2ccc(Cl)cc2)cc1 | 77%[11.6 µM] | 16% | 14% | 14 | 14* | 4%
CCCCCCCNC1=CC(=O)CC(c2ccco2)C1 (centres undefined) | -22% | 2.3µM* | -14% | 13 | 19* | 10µM*
SMILES | AMA1 RON2 block | Pf growth 48h | HCV inh | Shiga inhibitor | CHX counter | Pf growth 96h
CC(C)Cc1cc(C(=O)N2N=C(C(F)F)CC2(O)C(F)F)c2ccccc2n1 (centres undefined) | 5% | 13µM* | u | -5 | -2 | 6.6µM*
CC1=C(c2ccc(C)cc2)[N+](=O)C(C)(C)N1[O-] | u | 61% | 27% | 78* | 19* | u
O=C1C2C3CCCC3=C3CCCC3C2C(=O)N1c1ccccc1Cl (centres undefined) | x | x | x | 2 | 7 | x
CC(=O)NC(CC(=O)N(Cc1ccccc1)c1ccc(C)cc1)c1ccccc1 (centres undefined) | 11% | u | x | -10 | 3 | 13µM*
Cc1cc(C(=O)Cn2nc(C(=O)O)c3ccccc3c2=O)c(C)n1-c1ccc(F)cc1 | 3%[11.6 µM] | 27% | -18% | 155* | 49* | 126%
CCOC(=O)CN1C(=O)S/C(=C/c2ccc3c(c2)n(C)c(=O)n3C)C1=O | 10% | -1% | -19% | 44* | 40* | 8%
CN1CCN(C(=O)CCn2c(=O)c3cccn3c3cccnc32)CC1 | -2% | 34% | 16% | -10 | -2 | 13µM*
CCN(CC)S(=O)(=O)c1ccc(N2CCCCC2)c(NC(=O)c2ccncc2)c1 | 12% | u | -30% | 35* | 12 | u
Cc1ccc(C)c(NC(=O)C[n+]2ccccc2)c1 | -9% | 25% | 18% | -3 | 2 | u
COc1cc(C(=O)N2CCC(NC(=O)C(Cc3ccc(C)cc3)NC(C)=O)CC2)cc(OC)c1OC (centres undefined) | -1% | -4% | 16% | 14 | -1 | 5.9µM*
CCOC(=O)N1CCN(CC(=O)Nc2nc3ccc(OC)cc3s2)CC1 | 7% | 25% | -25% | 45* | 25* | u
O=C(O)CCC1(CCC(=O)O)c2ccccc2-c2ccccc21 | 14% | -6% | 18% | -5 | -2 | 6.6µM*
CN(CCO)S(=O)(=O)c1ccc2c(c1)C(=NN)c1cc(S(=O)(=O)N(C)CCO)ccc1-2 | -3% | -12% | -16% | -3 | -4 | 2%
O=C(C[n+]1ccccc1)N/N=C/c1ccc(F)cc1 | 11% | u | 2% | -4 | 11 | u
CCCCn1c(O)c(N=Nc2ccccc2O)c2ccccc21 | 30% | 6.6µM* | u | x | x | 42%
CC(C)Cn1nc(NC(=O)c2ccco2)c2cc3ccccc3nc21 | 1% | -16% | u | 16 | 8 | u
CC(C)Cc1cc(C(=O)Nc2ccccc2)c2ccccc2n1 | -19% | 11% | -30% | -12 | 1 | 104%
COc1ccc(COC[C@H](C)[C@H](O[Si](C)(C)C)[C@@H](C)[C@H]2OC(=O)[C@H]2C)cc1 | x | x | x | 16 | 6 | x
Cc1ccc2cc3c(N)c(C(=O)N4CCOCC4)sc3nc2c1 | 36% | 128% | 8% | 103* | 30* | 0%
CC(=O)Nc1nonc1NC(C)=O | 5% | 4% | 4% | -17 | -3 | 25%
O=C(COC(=O)c1cc[n+]([O-])cc1)NC(=O)c1ccc(OC(F)F)cc1 | -9% | x | 1% | x | x | x
